The nature of assay [1]: anti-His antibody binders, primary screen, artefact control for SMM control protein annotation, biochemical, small-molecule microarray, 635 nm fluorescence (AID 1128).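 Note: score merges feature fluorescence with signal-to-noise for each printed compound spot.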 Particulars: anti-His Alexa647 antibody binding, higher = more signal.
Assay [2] concerns Human papillomavirus type 1a E7 protein (residues 1-88). As to the kind of experiment: HPV1a E7 small-molecule binders, primary screen, biochemical, small-molecule microarray, residues 1-88, 635 nm (AID 1129). Particulars: small-molecule microarray binding, fluorescence 635 nm; higher = more signal.
Assay [3] has as its target Focal adhesion kinase 1 (Homo sapiens) (UniProt Q05397). The assay is described as follows: small-molecule microarray binders of FAK, primary screen, biochemical, 635/667 nm fluorescence, BSA, DTT (AID 1130).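 Note: composite of spot emission at 667 nm and signal to noise over triplicate slides.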 Particulars: PTK2 binding, 635 nm fluorescence, higher = more signal.
Assay [4] relates to Fibrinogen (Alexa647-labelled). The assay is described as follows: fibrinogen binders on compound microarrays, profiling panel, artefact control for SMM control-protein annotation, biochemical, small-molecule microarray, 635/667 nm fluorescence (AID 1131).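 Note: z-score merges 667 nm fluorescence with per-spot signal-to-noise over triplicate slides.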 Particulars: fibrinogen-A647 binding fluorescence, higher = more signal.
Assay [5] concerns the target Follistatin (Homo sapiens) (UniProt P19883). The assay is described as follows: follistatin binders on small-molecule microarrays, primary screen, biochemical, small-molecule microarray, 635/667 nm fluorescence (AID 1132). Particulars: FST binding, 635 nm fluorescence, higher = more signal.
The target in assay [6] is Fibroblast growth factor 2 (Homo sapiens) (UniProt P09038). The assay is described as follows: FGF2 binders on small-molecule microarrays, primary screen, biochemical, small-molecule microarray, 635/667 nm fluorescence (AID 1133). Particulars: small-molecule microarray binding, FGF2, fluorescence 635/667; higher = more signal.
Assay [7] is described as follows: mitochondrial membrane potential change in A549 cells, profiling panel, cell-based, JC-1 fluorescence, basal, 24 h, 100 nL (AID 1138).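 Note: A549 lung adenocarcinoma cells under basal conditions with no added stimulus; test concentration not given here.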 Conditions: higher = more signal.
The subject of another assay is Lefty1. The assay is described as follows: Lefty1 binders on small-molecule microarrays, primary screen, biochemical, small-molecule microarray, 635/667 nm fluorescence (AID 1139). Conditions: small-molecule microarray binding, fluorescence 635/667; higher = more signal.
Assay [8] relates to wheat germ agglutinin (Triticum aestivum), Alexa647-labelled. The assay is described as follows: wheat germ agglutinin binders on compound microarrays, profiling panel, artefact control for SMM control-protein annotation, biochemical, small-molecule microarray, 635/667 nm fluorescence (AID 1140).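 Note: score merges 667 nm feature emission with signal to noise over triplicate slides.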 Conditions: WGA-A647 binding, 635 nm fluorescence, higher = more signal.
Assay [9] deals with Luciferin 4-monooxygenase (Photinus pyralis) (UniProt P08659). The assay is described as follows: firefly luciferase enzyme inhibitors, primary screen, biochemical, luminescence, purified enzyme, 2006 set (AID 1141).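 Note: cell-free assay with purified firefly luciferase at 100 ng per well in PBS; test concentration not given here.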 Particulars: SteadyGlo luminescence, 30 min, higher = more signal, called active from +8 up or from −8 down.
In assay [10] the test system is Wnt5a (protein binding on small-molecule microarray). The assay is described as follows: Wnt5a binders on small-molecule microarray, primary screen, biophysical, 635/667 nm fluorescence (AID 1142).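 Note: fluorescence read at 667 nm with signal to noise per printed feature.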 Particulars: 635 nm fluorescence, higher = more signal.
A short description of assay [11]: cell viability in Huh7 cells, primary screen, cytotoxicity control for HCV replication inhibitor project, CellTiter-Glo luminescence, basal, 48 h (AID 1143).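 Note: Huh7 hepatoma cells carrying a hepatitis C replication reporter with no stimulus; test concentration not given here.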 Conditions: Huh7 HCV replicon, higher = more signal, called active from +8 up or from −8 down.
Assay [12] can be described thus: P. aeruginosa biofilm formation inhibitors, primary screen, PAO1 strain, BacTiter-Glo luminescence, LB-PBS (AID 1144). Conditions: 12 h, higher = more signal.
Assay [13] is described as follows: CREB reporter modulators without forskolin, primary screen, cell-based, PC12, CRE-LacZ reporter, unstimulated (AID 1145). Particulars: no forskolin, luminescence, 4.5 h, higher = more signal, called active from +8 up or from −8 down.
Assay [14] is described as follows: CREB reporter modulators under forskolin, primary screen, cell-based, PC12, CRE-LacZ reporter, forskolin-stimulated (AID 1146).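 Note: PC12 cells with 6xCRE LacZ reporter stimulated by forskolin 10 µM; beta-galactosidase reporter signal reflecting CREB driven transcription.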 Particulars: luminescence, 4.5 h, higher = more signal, called active from +8 up or from −8 down.
Assay [15] has as its target Streptavidin (Streptomyces avidinii) (UniProt P22629). As to the kind of experiment: streptavidin binders on small-molecule microarray, primary screen, artefact control for SMM compound annotation, biophysical, 635/667 nm fluorescence (AID 1147).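 Note: signal reflects streptavidin binding to arrayed compounds as a control protein.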 Conditions: streptavidin binding, higher = more signal.
The nature of assay [16]: small-molecule binders of probe aInhba, primary screen, biochemical, small-molecule microarray, 635/667 nm fluorescence (AID 1148).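 Note: score merges 667nm spot fluorescence with signal-to-noise for antibody binding to printed compounds.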 Conditions: higher = more signal.
Assay [17] deals with Torsin-1A (Homo sapiens) (UniProt O14656). As to the kind of experiment: torsin A binders from cell lysate, primary screen, small-molecule microarray, wild-type, 635/667 nm (AID 1149). Conditions: COS7 hTOR1A-WT lysate, 635 nm fluorescence, higher = more signal.
The target is the same in assay [18]. As to the kind of experiment: small-molecule binders of mutant TOR1A in lysate, primary screen, cell lysate, small-molecule microarray, COS7 lysate, 635/667 nm fluorescence (AID 1150).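 Note: score pools 667 nm emission and signal to noise measuring lysate protein binding.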 Conditions: COS7 hTOR1A mutant lysate, 635 nm fluorescence, higher = more signal.
The subject of assay [19] is Sonic hedgehog protein (Shh). The assay is described as follows: small-molecule binders of Shh protein, primary screen, biochemical, small-molecule microarray, 635/667 nm fluorescence (AID 1151).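 Note: Shh protein binding to compounds spotted on small-molecule microarray slides; score combines spot fluorescence intensity with signal-to-noise across triplicate slides.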 Conditions: small-molecule microarray binding, 635 nm fluorescence; higher = more signal.

The record followed here is PubChem BioAssay.

Active and inactive are the calls of the source. Unless noted, the rule behind the calls is not given here.

Chain of Follistatin (Homo sapiens) (P19883 whole entry, looked up): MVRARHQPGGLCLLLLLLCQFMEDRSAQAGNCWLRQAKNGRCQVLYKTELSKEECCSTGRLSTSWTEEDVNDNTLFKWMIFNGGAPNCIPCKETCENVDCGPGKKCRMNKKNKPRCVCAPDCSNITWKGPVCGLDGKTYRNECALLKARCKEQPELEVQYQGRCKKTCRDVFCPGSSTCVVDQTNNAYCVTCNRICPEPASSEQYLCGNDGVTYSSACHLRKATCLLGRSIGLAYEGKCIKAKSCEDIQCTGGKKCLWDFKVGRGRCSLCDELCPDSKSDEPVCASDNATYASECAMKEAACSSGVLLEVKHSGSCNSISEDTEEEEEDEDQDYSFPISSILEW
Chain of Luciferin 4-monooxygenase (Photinus pyralis) (P08659 whole entry, looked up): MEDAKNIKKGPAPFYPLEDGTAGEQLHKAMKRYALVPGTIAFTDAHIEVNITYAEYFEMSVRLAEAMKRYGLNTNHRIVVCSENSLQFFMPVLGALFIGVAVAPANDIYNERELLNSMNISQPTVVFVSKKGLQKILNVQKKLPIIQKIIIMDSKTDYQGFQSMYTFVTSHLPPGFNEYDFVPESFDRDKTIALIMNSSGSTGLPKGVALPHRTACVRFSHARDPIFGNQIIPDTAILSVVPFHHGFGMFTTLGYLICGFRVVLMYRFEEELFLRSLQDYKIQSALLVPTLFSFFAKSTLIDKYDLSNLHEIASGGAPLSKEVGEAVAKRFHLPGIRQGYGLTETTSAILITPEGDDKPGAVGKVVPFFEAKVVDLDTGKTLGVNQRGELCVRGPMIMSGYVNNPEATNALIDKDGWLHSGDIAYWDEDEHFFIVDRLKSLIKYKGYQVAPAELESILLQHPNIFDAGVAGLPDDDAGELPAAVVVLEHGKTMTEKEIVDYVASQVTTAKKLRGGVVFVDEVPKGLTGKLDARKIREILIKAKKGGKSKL
Chain of Torsin-1A (Homo sapiens) (O14656 whole entry, looked up): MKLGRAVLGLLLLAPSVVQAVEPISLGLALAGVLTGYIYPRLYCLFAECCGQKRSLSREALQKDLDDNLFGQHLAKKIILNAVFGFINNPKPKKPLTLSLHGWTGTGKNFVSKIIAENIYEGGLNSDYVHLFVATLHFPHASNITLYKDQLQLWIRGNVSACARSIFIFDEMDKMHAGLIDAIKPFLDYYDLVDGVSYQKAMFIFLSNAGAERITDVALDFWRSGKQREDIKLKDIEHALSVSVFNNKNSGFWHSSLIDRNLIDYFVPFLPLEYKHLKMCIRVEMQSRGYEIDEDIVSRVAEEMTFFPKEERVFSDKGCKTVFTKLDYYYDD
Chain of Focal adhesion kinase 1 (Homo sapiens) (Q05397 whole entry, looked up): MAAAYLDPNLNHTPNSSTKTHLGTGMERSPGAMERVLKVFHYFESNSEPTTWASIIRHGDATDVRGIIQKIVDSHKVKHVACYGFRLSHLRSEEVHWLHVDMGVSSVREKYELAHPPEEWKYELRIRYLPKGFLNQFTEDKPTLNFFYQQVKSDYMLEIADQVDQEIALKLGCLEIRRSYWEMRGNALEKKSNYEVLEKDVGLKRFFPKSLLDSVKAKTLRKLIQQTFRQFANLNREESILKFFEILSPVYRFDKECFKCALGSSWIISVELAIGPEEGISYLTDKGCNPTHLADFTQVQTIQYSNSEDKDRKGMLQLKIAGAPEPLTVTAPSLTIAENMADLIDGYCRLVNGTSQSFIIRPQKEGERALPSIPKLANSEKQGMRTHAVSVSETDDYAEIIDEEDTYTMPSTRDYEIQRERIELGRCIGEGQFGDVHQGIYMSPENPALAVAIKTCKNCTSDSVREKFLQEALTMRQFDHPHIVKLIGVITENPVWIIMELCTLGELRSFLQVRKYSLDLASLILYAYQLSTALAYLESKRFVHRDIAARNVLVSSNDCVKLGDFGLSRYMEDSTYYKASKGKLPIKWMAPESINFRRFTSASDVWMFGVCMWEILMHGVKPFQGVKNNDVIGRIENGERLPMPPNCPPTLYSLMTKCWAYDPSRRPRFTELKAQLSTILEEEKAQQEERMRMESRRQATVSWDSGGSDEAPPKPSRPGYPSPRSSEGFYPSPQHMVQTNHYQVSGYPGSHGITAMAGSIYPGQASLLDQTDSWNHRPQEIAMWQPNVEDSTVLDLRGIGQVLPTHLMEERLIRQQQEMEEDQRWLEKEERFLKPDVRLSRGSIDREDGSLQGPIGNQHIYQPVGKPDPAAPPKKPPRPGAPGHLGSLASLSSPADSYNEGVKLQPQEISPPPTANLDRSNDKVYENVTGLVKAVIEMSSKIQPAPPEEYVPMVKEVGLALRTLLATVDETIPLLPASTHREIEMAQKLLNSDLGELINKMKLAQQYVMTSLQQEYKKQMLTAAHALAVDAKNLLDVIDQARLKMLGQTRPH
Chain of Fibroblast growth factor 2 (Homo sapiens) (P09038 whole entry, looked up): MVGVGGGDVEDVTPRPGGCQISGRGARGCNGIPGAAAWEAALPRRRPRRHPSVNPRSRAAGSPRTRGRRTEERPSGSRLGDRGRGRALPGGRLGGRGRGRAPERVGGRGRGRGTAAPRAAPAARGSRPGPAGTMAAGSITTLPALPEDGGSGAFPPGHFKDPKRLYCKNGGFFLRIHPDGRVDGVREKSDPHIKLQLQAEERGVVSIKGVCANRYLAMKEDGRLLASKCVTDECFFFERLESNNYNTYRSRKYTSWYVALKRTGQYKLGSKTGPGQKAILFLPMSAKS
Chain of Streptavidin (Streptomyces avidinii) (P22629 whole entry, looked up): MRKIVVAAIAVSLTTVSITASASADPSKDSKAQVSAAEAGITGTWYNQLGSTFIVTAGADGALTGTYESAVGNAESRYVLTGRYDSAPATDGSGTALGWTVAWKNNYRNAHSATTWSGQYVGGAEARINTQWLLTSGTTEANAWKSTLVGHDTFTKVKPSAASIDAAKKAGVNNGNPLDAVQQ

As to `C=C(/C(=C/C[C@@H](OC(C)=O)c1ccc(OCCO)cc1)c1cnc2ccccc2c1)C(C)C`, the composite z-score in assay [1] was 0.204; in assay [2], 0.408; in [3], 0.166; in assay [4], -0.59; in assay [5], 1.1; in assay [6], 0.757. Further, the composite z-score in the assay on Lefty1 is 0.806; in [8], 0.983; in assay [10] it was 0.0701; in assay [15], 0.376; in [16] it was -0.084; with Torsin-1A (Homo sapiens) [17], -0.969. The composite z-score with Torsin-1A (Homo sapiens) [18] came out at 0.576; in assay [19], 1.67. Moreover, the z-score in [7] is 1.04; in [9], -1.6 (inactive); in [11], -1.07 (inactive); in [12], -0.25 (inactive); in assay [13] it was 0.681 (inactive); in assay [14], -0.45 (inactive).
Take `C=CCC(OC(C)=O)[C@@H]1[C@@H](N(Cc2ccc(-c3cccc(C(F)(F)F)c3)o2)C(=O)Cc2ccc(F)cc2)c2cc(OCCCO)ccc2N1C(=O)Cc1ccc(OC)cc1` (stereo not given in full): the composite z-score in [1] is -0.775; in assay [2] it was -2.07; in [3], -0.572; in assay [4] it was -0.0256; in assay [5], 0.346; in [6], -0.308. Moreover, the composite z-score is -0.0727 with Lefty1; 0.114 in assay [8]; -0.186 in assay [10]; -1.07 in assay [15]; -0.183 in [16]; -2.21 in the assay with Torsin-1A (Homo sapiens) [17]. Also, the composite z-score was -0.945 in the assay with Torsin-1A (Homo sapiens) [18] and 0.392 in [19]. Further, the z-score in assay [7] is 0.812; in assay [9], 0.175 (inactive); in [11], -0.705 (inactive); in [12], -1.63 (inactive); in assay [13] it was 0.236 (inactive); in assay [14], 0.239 (inactive).
As for `CCOC(=O)C[C@H]1[C@H](OC(=O)Cc2ccc3c(c2)OCO3)[C@@H](NC(=O)c2ccc(-c3ccccc3)cc2)c2cc(OCCCO)ccc2N1C(=O)c1ccc2ccccc2n1`, the composite z-score in assay [1] was 0.0542; in assay [2], 0.242; in [3] it was 0.179; in assay [4], 0.368; in assay [5] it was 0.46; in assay [6], -0.0919. The composite z-score was 0.278 in the assay on Lefty1; 0.132 in assay [8]; 0.317 in assay [10]; 1.41 in [15]; -0.231 in [16]; -0.184 with Torsin-1A (Homo sapiens) [17]. The composite z-score amounted to 0.438 in the assay with Torsin-1A (Homo sapiens) [18] and 0.0508 in [19]. The z-score is -0.728 in [7]; 0.74 (inactive) in assay [9]; -4.97 (inactive) in assay [11]; -0.157 (inactive) in [12]; 4.93 (inactive) in assay [13]; -0.87 (inactive) in assay [14].
